Results published in PubChem BioAssay (NCATS).
Values joined by “and” are separate entries in the source; they are usually repeats but may differ in a detail not shown here. Equal entries are not always repeated. Results filed as inconclusive are left out. A number with no mark means an inactive call. The call rests on the fitted dose curve; in most records, active means well fitted inhibition curve with a large enough effect; inconclusive means small, poorly fitted or top-dose-only effect; inactive means flat fitted curve, though single readings scatter.

Tested on: KB-3-1
Experiment: Cytotoxic Profiling of Annotated Libraries Using Quantitative High-Throughput Screening (AID 1296008); further: nearly all actives have a fitted effect of over 60% in size
Conditions: Five cell lines viability, CellTiter-Glo ATP luminescence, 48-72 h; max response: hits give low values
Outline: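 Cytotoxicity was measured as CellTiter-Glo ATP luminescence, read after 10 min at room temperature. Compound treatment of the cells lasted 48 or 72 hr at 37 degrees Celsius in a qHTS format.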
On the % scale 0 is the no-effect control and ±100 the full control effect.

| SMILES | max response |
| --- | --- |
| Cc1cc(=O)c(C(=O)N[C@@H](C(=O)N[C@@H]2C(=O)N3C(C(=O)O)=C(CSc4nnnn4C)CS[C@H]23)c2ccc(O)cc2)c[nH]1 | 0.794% |
| F[Si-2](F)(F)(F)(F)F | 6.45% |
| CC(=O)OCC1=C(C(=O)O)N2C(=O)[C@@H](NC(=O)Cc3ccccc3)[C@H]2SC1 | -5.45% |
| NC(=O)[C@@H]1CCCN1C(=O)[C@H](Cc1cnc[nH]1)NC(=O)[C@@H]1CCC(=O)N1 | 0.162% |
| CC1(C)S[C@@H]2[C@H](N3C(=O)C(c4ccccc4)NC3(C)C)C(=O)N2[C@H]1C(=O)O (some centres not stated) | 3.76% |
| C[N@+]12CCCC[C@@H]1CCC(=C(c1cccs1)c1cccs1)C2 | -14.7% |
| Nc1nccs1 | -12.3% |
| CC(C)[C@@H](N)C(=O)O | -13.9% |
| C[C@H](CCCC(C)(C)O)[C@H]1CC[C@H]2[C@@H]3CC=C4C[C@@H](O)CC[C@]4(C)[C@H]3CC[C@]12C | 2.18% |
| C[C@H](N)C(=O)N[C@@H](C)P(=O)(O)O | -6.78% |
| NC[C@@H]1O[C@H](O[C@H]2[C@@H](O)[C@H](O[C@@H]3[C@@H](O)[C@H](N)C[C@H](N)[C@H]3O[C@H]3O[C@H](CO)[C@@H](O)[C@H](O)[C@H]3N)O[C@@H]2CO)[C@H](N)[C@@H](O)[C@@H]1O | 5.13% |
| O=C(NNCNNC(=O)c1ccncc1)c1ccncc1 | 1.42% |
| CCCCC(CC)CCC(CC(C)C)OS(=O)(=O)O (configuration not stated) | 11% and -8.89% |
| CC12CCC(C[N+](C)(CCC[N+](C)(C)C)C1)C2(C)C (configuration not stated) | -0.0096% |
| O=C(O)/C=C/C(=O)Nc1ccc(S(=O)(=O)Nc2nccs2)cc1 | -6.18% |
| CC(C)(O/N=C(\C(=O)N[C@@H]1C(=O)N2C(C(=O)[O-])=C(C[n+]3ccccc3)CS[C@H]12)c1csc(N)n1)C(=O)O | -11.3% |
| CC(CNC(=O)c1cccnc1)NC(=O)c1cccnc1 (configuration not stated) | -1.27% |
| CC(=O)Nc1c(I)c(C(=O)N[C@H]2C(O)O[C@H](CO)[C@@H](O)[C@@H]2O)c(I)c(N(C)C(C)=O)c1I (some centres not stated) | -7.33% |
| CN(C)CCC(O)(c1ccccc1)c1ccccc1Cl (configuration not stated) | 3.32% |
| C=CCN1CCCC1CNC(=O)c1cc(S(N)(=O)=O)cc(OC)c1OC (configuration not stated) | 5.61% |
| CC(=O)[O][Al][O]C(C)=O | -5.29% |
| Oc1cccc(O)c1O | 0.0163% |
| CCC(C)[C@@H](N)C(=O)O (some centres not stated) | 1.62% |
| NCCO/C=C/[C@H](N)C(=O)O | 0.921% |
| CC[C@H]1OC(=O)[C@H](C)[C@@H](O[C@H]2C[C@@](C)(OC)[C@@H](O)[C@H](C)O2)[C@H](C)[C@@H](O[C@@H]2O[C@H](C)C[C@H](N(C)C)[C@H]2O)[C@](C)(O)C[C@@H](C)CN(C)[C@H](C)[C@@H](O)[C@]1(C)O | -8.69% |
| C(=C\c1ccncc1)/c1ccccc1 | 1.91% and -0.505% |
| CC1CCC(NC(=O)N(CCCl)N=O)CC1 (configuration not stated) | 8.06% |
